Laboratory results taken from the supplement of paper PMC12494721.
Structures can show the parent of a compound that is named as a salt.

Legend:
Settings in all cases: incubation time: 27 h, anaerobic, 37 °C;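 for the amine columns active = adjusted P below 0.05 in both replicates with a change the same way and a mean fold change under 0.8 or over 1.25; inactive = the rest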
[1] = tested on: Clostridium sporogenes DSM 1664; assay: growth (OD595) fold change vs plate DMSO controls (fold change (ratio)); higher = more growth
Summary of the method: (§1)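 Growth is calculated as fold change against the median of the DMSO control wells on each plate. Readings at 595 nm from anaerobic mGAM cultures (96-well, 27 h, 37 °C) were blank-subtracted, background-corrected with 20 µM compound solutions in water, and converted to OD by a calibration factor of 5. Fold changes above 1.5 were recorded as NA, and results are means of 2 biological replicates.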

[2] = tested on: Escherichia coli IAI1; assay: as above
Summary of the method: as §1

[3] = tested on: Klebsiella aerogenes DSM 30053; assay: as above
Summary of the method: as §1

[4] = tested on: Ruminococcus gnavus DSM 108212; assay: as above
Summary of the method: as §1

[5] = tested on: Klebsiella aerogenes DSM 30053; assay: fold change of Histamine concentration vs plate DMSO controls (fold change (ratio)); higher = more amine produced, active = hit call of the paper (significant change in both replicates, either direction)
Summary of the method: (§2)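 In 80 µL wells, cultures of four gut bacterial strains in mGAM started at OD 0.1 before a 1:1 dilution and grew anaerobically at 37 °C for 27 h. Compounds were added to 20 µM final, except sweeteners at 50 µM final. After extraction of whole cultures with cold acetonitrile/methanol plus 0.1% formic acid and centrifugation, amines were measured by LC–triple-quadrupole MS in dynamic MRM mode against external calibration curves, with within-batch drift correction. Values give fold change over DMSO controls on the same plate, averaged across 2 biological replicates.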

[6] = tested on: Clostridium sporogenes DSM 1664; assay: fold change of Tryptamine concentration vs plate DMSO controls (fold change (ratio)); higher = more amine produced, active = hit call of the paper (significant change in both replicates, either direction)
Summary of the method: as §2

[7] = tested on: Ruminococcus gnavus DSM 108212; assay: as above
Summary of the method: as §2

[8] = tested on: Escherichia coli IAI1; assay: fold change of Putrescine concentration vs plate DMSO controls (fold change (ratio)); higher = more amine produced, active = hit call of the paper (significant change in both replicates, either direction)
Summary of the method: as §2

[9] = tested on: Klebsiella aerogenes DSM 30053; assay: as above
Summary of the method: as §2

[10] = tested on: Escherichia coli IAI1; assay: fold change of Cadaverine concentration vs plate DMSO controls (fold change (ratio)); higher = more amine produced, active = hit call of the paper (significant change in both replicates, either direction)
Summary of the method: as §2

[11] = tested on: Klebsiella aerogenes DSM 30053; assay: as above
Summary of the method: as §2

[12] = tested on: Ruminococcus gnavus DSM 108212; assay: fold change of 2-Phenylethylamine concentration vs plate DMSO controls (fold change (ratio)); higher = more amine produced, active = hit call of the paper (significant change in both replicates, either direction)
Summary of the method: as §2

SMILES | growth [1] | growth [2] | growth [3] | growth [4] | fold change of Histamine concentration [5] | fold change of Tryptamine concentration [6] | fold change of Tryptamine concentration [7] | fold change of Putrescine concentration [8] | fold change of Putrescine concentration [9] | fold change of Cadaverine concentration [10] | fold change of Cadaverine concentration [11] | fold change of 2-Phenylethylamine concentration [12]
CN1CCC(=C2c3ccccc3CC(=O)c3sccc32)CC1 [Ketotifen fumarate] (20 µM) | 1 | 0.988 | 1.07 | 1 | 0.935 (inactive) | 1.02 (inactive) | 0.991 (inactive) | 0.966 (inactive) | 0.996 (inactive) | 1.01 (inactive) | 1.01 (inactive) | 0.968 (inactive)
OC[C@H]1O[C@H](O[C@H]2O[C@H](CO)[C@@H](O)[C@H](O)[C@H]2O)[C@H](O)[C@@H](O)[C@@H]1O [Trehalose] (50 µM) | 0.902 | 1.07 | 1.03 | 1.06 | 0.94 (inactive) | 1.16 (inactive) | 1.09 (inactive) | 1 (inactive) | 0.901 (inactive) | 0.831 (inactive) | 1.06 (inactive) | 1.15 (inactive)
OCCN1CCN(CC/C=C2/c3ccccc3Sc3ccc(Cl)cc32)CC1 [Zuclopenthixol dihydrochloride] (20 µM) | 0.904 | 1.25 | 1.01 | 0.937 | 1.03 (inactive) | 0.993 (inactive) | 0.919 (inactive) | 1.31 (inactive) | 0.994 (inactive) | 1.09 (inactive) | 0.992 (inactive) | 0.947 (inactive)
CC(=O)Nc1ccc(OC(=O)c2ccccc2O)cc1 [Acetaminosalol] (20 µM) | 0.904 | 0.977 | 0.996 | 0.994 | 0.933 (inactive) | 1.06 (inactive) | 0.928 (inactive) | 1.01 (inactive) | 1.01 (inactive) | 1 (inactive) | 0.999 (inactive) | 0.917 (inactive)
CCCCCCCCCCCCCCCC[N+](C)(C)CCN(Cc1ccc(OC)cc1)c1ncccn1 [Thonzonium bromide] (20 µM) | 0.856 | 1.04 | 1.02 | 1 | 1.04 (inactive) | 0.673 (active) | 0.742 (active) | 1.06 (inactive) | 1 (inactive) | 0.984 (inactive) | 0.995 (inactive) | 0.782 (inactive)
Nc1ccc(/N=N/c2ccccc2)c(N)n1 [Phenazopyridine hydrochloride] (20 µM) | 1.12 | 0.985 | 0.982 | 1.06 | 0.998 (inactive) | 0.991 (inactive) | 1.02 (inactive) | 0.969 (inactive) | 0.986 (inactive) | 1.02 (inactive) | 0.994 (inactive) | 0.969 (inactive)
O=C(c1cc(O)c(O)c(O)c1)c1ccc(O)c(O)c1O [Exifone] (20 µM) | 1.09 | 1 | 0.934 | 0.904 | 1.06 (inactive) | 1.09 (inactive) | 1.03 (inactive) | 1.01 (inactive) | 0.998 (inactive) | 0.991 (inactive) | 1 (inactive) | 1.07 (inactive)
CN(C)CCCN1c2ccccc2Sc2ccc(C(F)(F)F)cc21 [Triflupromazine hydrochloride] (20 µM) | 1.08 | 1.04 | 1.01 | 1.21 | 0.959 (inactive) | 1.05 (inactive) | 0.814 (inactive) | 1.01 (inactive) | 0.998 (inactive) | 1.08 (inactive) | 1.01 (inactive) | 0.821 (inactive)
CN1CCN(c2c(F)cc3c(=O)c(C(=O)O)cn4c3c2OCN4C)CC1 [Marbofloxacin] (20 µM) | 0.0155 | 0.0185 | 0.139 | 1.36 | 0.107 (active) | 0.0554 (active) | 0.992 (inactive) | 0.616 (active) | 0.607 (active) | 0.231 (active) | 0.932 (inactive) | 1.04 (inactive)
Nc1nc(Cl)nc2c1ncn2[C@H]1C[C@H](O)[C@@H](CO)O1 [Cladribine] (20 µM) | 0.964 | 0.974 | 1.06 | 0.893 | 0.841 (inactive) | 1.06 (inactive) | 0.925 (inactive) | 0.684 (inactive) | 0.984 (inactive) | 0.934 (inactive) | 1.02 (inactive) | 0.957 (inactive)
NC1CCN(c2c(F)cc3c(=O)c(C(=O)O)cn(C4CC4)c3c2Cl)C1 (centres undefined) [Clinafloxacin] (20 µM) | 0.00892 | 0.0142 | 0.102 | 0.356 | 0.118 (active) | 0.0514 (active) | 0.337 (active) | 0.703 (inactive) | 0.647 (active) | 0.233 (active) | 0.942 (inactive) | 0.36 (active)
CCN1CCCC(OC(=O)C(c2ccccc2)c2ccccc2)C1 (centres undefined) [Piperidolate hydrochloride] (20 µM) | 1.1 | 1.01 | 0.987 | 0.893 | 1.02 (inactive) | 1.07 (inactive) | 1.01 (inactive) | 1.02 (inactive) | 1 (inactive) | 1.02 (inactive) | 0.993 (inactive) | 1.06 (inactive)
